The values below come from ChEMBL document CHEMBL3988442, “University of Dundee, Small-Polar-MMV Screening Library” (2021).

The target of this assay is AMP-activated protein kinase, AMPK (Homo sapiens) (UniProt P54646+O43741+P54619+Q9UGJ0+Q9Y478+Q13131+Q9UGI9). As to the kind of experiment: AMP-dependent Kinase enzyme assay. An in vitro enzyme assay that detects ADP turnover that is directly proportional to AMPK activity. This uses naive AMPK that is activated during the assay with MK-8722. More on the design: scale not given: direction of the effect not stated beside the values. In kind it is functional. The note with it: 30 µM.
As to `O=C(c1cc(C2CC2)nc2onc(-c3ccccc3)c12)N1CCOCC1`, the Percent Effect was determined as 4.72%. In the case of `CNc1nc(C(=O)N2CCn3nc(C(=O)OC)cc3C2)cs1`, the Percent Effect was -0.197%. With `N#CC1(NC(=O)c2ccc(F)cc2OC(F)F)CCOCC1` the figure was 1.96%; with `FC(F)(F)Oc1ccc(CN2CCCC(n3cncn3)C2)cc1` (stereo not given), 3.31%; with `O=S(=O)(NCCc1cn2ccccc2n1)N1CCOCC1`, 3.56%.

With `Cc1c(C(=O)NC2CCCC2)nnn1-c1ccccc1`, the Percent Effect is -3.83%. For `CSCC[C@H](NC(C)=O)C(=O)N(C)Cc1ccc(-n2cccn2)cc1`, the Percent Effect was -8.05%. With `O=C(CCn1cncn1)N1CCCC(CO)(CCCc2ccccc2)C1` (stereo not given) the figure was 0.934%; with `O=C(Nc1cccc(N2CCOCC2)c1)N[C@H](CO)c1ccccc1`, 6.04%; with `Cc1cc(N2CCC(n3cc(CN4CCSCC4)nn3)CC2)ccn1`, 2.21%.

Turning to `CC(C)(C)CN(CCO)C(=O)Nc1cccc(N2CCNC2=O)c1`, the Percent Effect was 2.19%. For `CCN(C)Cc1cccc(CNC(=O)NCCc2ccccn2)c1`, the Percent Effect turned out to be 3.33%. As for `Cc1cc(C)c(C#N)c(N2CCC3(CCCN(CCO)C3=O)C2)n1` (stereo not given), the Percent Effect stood at 8.35%. `Cc1nnc(CN(C)CC(=O)N2CCCC(C(F)(F)F)C2)n1C` (stereo not given): the Percent Effect came to 14.3%.

For the compound `CC(=O)c1cnc(NCCCN2CCOCC2)nc1C`, the Percent Effect is -7.41%. For `COc1ncc(NCc2ccc(Cl)c(Cl)c2)cc1C(N)=O`, the Percent Effect came out at 18.2%.

On to `COc1ccccc1C(C)(C)NC(=O)Nc1ccc(F)c(C(N)=O)c1`, for which the Percent Effect is -5.46%. Consider `CCS(=O)(=O)NCC(=O)N(C1CC1)C1Cc2ccccc2C1`, for which the Percent Effect was -4.92%. On to `Cc1ncsc1C(=O)N1CC[C@@]2(O)CCN(C(=O)N3CCCC3)C[C@H]2C1`, for which the Percent Effect is -1.97%. With `CCc1ccc(NC(=O)CCN2CC(n3nc(C)cc3C)C2)cc1` the figure was -4.58%; with `CCc1ccc(C(=O)NCC2CCCN2CC)o1` (stereo not given), 0.975%; with `N#CCc1ccc(NC(=O)N[C@H](CO)Cc2ccc(O)cc2)cc1`, 9.92%. As for `COc1ccccc1-c1cccc(C2CCCN(C3CCOCC3)C2)n1` (stereo not given), the Percent Effect is -7.08%. For the compound `Cc1cccc(OC2CCN(Cc3ncc[nH]3)CC2)c1`, the Percent Effect was -0.938%. For `Cc1nccn1[C@@H]1CC[C@@H](N(C)S(=O)(=O)c2ccccc2F)[C@H]1O`, the Percent Effect is 5.86%. Turning to `CC(=O)NCc1ccc(C(=O)N2CCCc3c(F)ccc(C)c32)o1`, the Percent Effect amounted to 0.928%. As for `Cc1ccc(C(=O)NCCC2CN(C3CCCC3)CCO2)c(C)c1` (stereo not given), the Percent Effect is 4.11%. With `Cc1cnn(C2CCCN(C(=O)c3cc(-c4cccs4)n[nH]3)C2)c1` (stereo not given) the figure was -1.86%; with `Cc1nc(NC(=O)c2c3c(nn2C2CCS(=O)(=O)C2)CCC3)sc1C` (stereo not given), -4%; with `CN(C1CCCCC1)S(=O)(=O)NCC1Cc2ccccc2O1` (stereo not given), -9.03%. Regarding `CC1CN(Cc2cccc(CN)c2)CCO1` (stereo not given), the Percent Effect was -4.57%. For `CC(C)c1nc(C2CCCN2CCc2ccccn2)no1` (stereo not given) the value was 20.7%; for `C[C@@H]1CN(S(=O)(=O)N2CCCC2)CC[C@@]1(O)C1CCOCC1`, -5.74%; for `CCn1cc(S(=O)(=O)NCc2ccnc(-n3ccnc3)c2)cn1`, -0.563%. For `O=C(C1CNCCN1C(=O)CCOc1ccccc1)N1CCOCC1` (stereo not given) the value was 13%; for `O=C(NCc1nnnn1-c1ccccc1)c1ccc(C2CCCO2)s1` (stereo not given), 1.57%. For the compound `CCN(CC)S(=O)(=O)NC1CCN(c2ccc(OC)cc2)CC1`, the Percent Effect came out at 9.49%.

For the compound `CS(=O)(=O)NC(=O)c1ccn(-c2cccc(Br)c2)n1`, the Percent Effect is 2.69%. For `Cc1ccc(-c2cn(C3CCN(C(=O)[C@H]4CCCO4)CC3)nn2)cc1`, the Percent Effect was -0.746%. As to `Cc1cc(S(=O)(=O)N(CCO)C2CC2)ccc1F`, the Percent Effect was 0.797%.
